# In PMC5540273 (PLoS ONE, 2017):
# Like-named read-outs stand apart in the source and are kept apart here.
# Assays:
# FGFR1 = conditions: concentration: 1 μM, replicates: in singlicate; n = 1
# FGFR2 = conditions: concentration: 1 μM, replicates: in singlicate; n = 1
# FGFR3 = conditions: concentration: 1 μM, replicates: in singlicate; n = 1
# FGFR4 = conditions: concentration: 1 μM, replicates: in singlicate; n = 1
# FGR = conditions: concentration: 1 μM, replicates: in singlicate; n = 1
# FLT1 = conditions: concentration: 1 μM, replicates: in singlicate; n = 1
# FLT3-autoinhibited = conditions: concentration: 1 μM, replicates: in singlicate; n = 1
# FLT3 = conditions: concentration: 1 μM, replicates: in singlicate; n = 1
# FLT4 = conditions: concentration: 1 μM, replicates: in singlicate; n = 1
# FRK = conditions: concentration: 1 μM, replicates: in singlicate; n = 1
# FYN = conditions: concentration: 1 μM, replicates: in singlicate; n = 1
# GAK = conditions: concentration: 1 μM, replicates: in singlicate; n = 1
# GCN2(Kin.Dom.2,S808G) = tested on: T1, GCN2(Kin.Dom.2,S808G); conditions: concentration: 1 μM, replicates: in singlicate; n = 1
# T1 construct: gene EIF2AK4
# GRK1 = conditions: concentration: 1 μM, replicates: in singlicate; n = 1
# GRK2 = tested on: T2, GRK2; conditions: concentration: 1 μM, replicates: in singlicate; n = 1
# T2 construct: gene ADRBK1
# GRK3 = tested on: T3, GRK3; conditions: concentration: 1 μM, replicates: in singlicate; n = 1
# T3 construct: gene ADRBK2
# GRK4 = conditions: concentration: 1 μM, replicates: in singlicate; n = 1
# GRK7 = conditions: concentration: 1 μM, replicates: in singlicate; n = 1
# GSK3A = conditions: concentration: 1 μM, replicates: in singlicate; n = 1
# GSK3B = conditions: n = 1
# [1] = concentration: 1 μM, replicates: in singlicate
# 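Also: KINOMEscan kinase panel screen.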
smiles,measurement,setting,value
CCS(=O)(=O)c1ccc(OC)c(Nc2nccc(-c3c(-c4cccc(NC(=O)c5c(F)cccc5F)c4)nn4ncccc34)n2)c1 [GSK326180],%Inh,FGFR1,0%
same,%Inh,FGFR2,0%
same,%Inh,FGFR3,16%
same,%Inh,FGFR4,16%
same,%Inh,FGR,64%
same,%Inh,FLT1,90%
same,%Inh,FLT3-autoinhibited,0%
same,%Inh,FLT3,0%
same,%Inh,FLT4,29%
same,%Inh,FRK,61%
same,%Inh,FYN,53%
same,%Inh,GAK,0%
same,%Inh,"GCN2(Kin.Dom.2,S808G)",8%
same,%Inh,GRK1,0%
same,%Inh,GRK2,0%
same,%Inh,GRK3,17%
same,%Inh,GRK4,0%
same,%Inh,GRK7,0%
same,%Inh,GSK3A,12%
same,%Inh,GSK3B; [1],2%
Fc1ccc(-c2ncn(C3CCNCC3)c2-c2ccnc(Oc3ccc(-c4ccccc4)cc3)n2)cc1 [SB-245391],%Inh,FGFR1,19%
same,%Inh,FGFR2,0%
same,%Inh,FGFR3,0%
same,%Inh,FGFR4,59%
same,%Inh,FGR,17%
same,%Inh,FLT1,13%
same,%Inh,FLT3-autoinhibited,1%
same,%Inh,FLT3,14%
same,%Inh,FLT4,5%
same,%Inh,FRK,31%
same,%Inh,FYN,20%
same,%Inh,GAK,22%
same,%Inh,"GCN2(Kin.Dom.2,S808G)",18%
same,%Inh,GRK1,19%
same,%Inh,GRK2,12%
same,%Inh,GRK3,22%
same,%Inh,GRK4,0%
same,%Inh,GRK7,32%
same,%Inh,GSK3A,0%
same,%Inh,GSK3B; [1],27%
Cl.Cl.NCC(NCc1ccc(-c2ccnc3[nH]ccc23)s1)c1ccccc1 (stereo not shown) [GSK1321565],%Inh,FGFR1,4%
same,%Inh,FGFR2,0%
same,%Inh,FGFR3,19%
same,%Inh,FGFR4,1%
same,%Inh,FGR,23%
same,%Inh,FLT1,18%
same,%Inh,FLT3-autoinhibited,12%
same,%Inh,FLT3,75%
same,%Inh,FLT4,5%
same,%Inh,FRK,0%
same,%Inh,FYN,0%
same,%Inh,GAK,34%
same,%Inh,"GCN2(Kin.Dom.2,S808G)",0%
same,%Inh,GRK1,50%
same,%Inh,GRK2,0%
same,%Inh,GRK3,37%
same,%Inh,GRK4,82%
same,%Inh,GRK7,83%
same,%Inh,GSK3A,0%
same,%Inh,GSK3B; [1],0%
COc1ccc(-c2coc3ccc(-c4nnc(SCc5ccc(OC)c(C(F)(F)F)c5)o4)cc23)cc1,%Inh,FGFR1,0%
same,%Inh,FGFR2,17%
same,%Inh,FGFR3,17%
same,%Inh,FGFR4,2%
same,%Inh,FGR,0%
same,%Inh,FLT1,0%
same,%Inh,FLT3-autoinhibited,19%
same,%Inh,FLT3,10%
same,%Inh,FLT4,13%
same,%Inh,FRK,0%
same,%Inh,FYN,3%
same,%Inh,GAK,10%
same,%Inh,"GCN2(Kin.Dom.2,S808G)",0%
same,%Inh,GRK1,19%
same,%Inh,GRK2,0%
same,%Inh,GRK3,0%
same,%Inh,GRK4,0%
same,%Inh,GRK7,21%
same,%Inh,GSK3A,25%
same,%Inh,GSK3B; [1],4%
Cc1ccc(S(=O)(=O)Nc2ccc(Nc3nccc(Nc4cccc5[nH]ncc45)n3)cc2)cc1 [GSK581271],%Inh,FGFR1,0%
same,%Inh,FGFR2,15%
same,%Inh,FGFR3,7%
same,%Inh,FGFR4,0%
same,%Inh,FGR,56%
same,%Inh,FLT1,19%
same,%Inh,FLT3-autoinhibited,0%
same,%Inh,FLT3,28%
same,%Inh,FLT4,5%
same,%Inh,FRK,73%
same,%Inh,FYN,41%
same,%Inh,GAK,44%
same,%Inh,"GCN2(Kin.Dom.2,S808G)",0%
same,%Inh,GRK1,0%
same,%Inh,GRK2,0%
same,%Inh,GRK3,42%
same,%Inh,GRK4,0%
same,%Inh,GRK7,0%
same,%Inh,GSK3A,24%
same,%Inh,GSK3B; [1],10%
COc1cc2c(cc1OCCN1CCNCC1)ncc1c3ccc(C#N)cc3[nH]c21,%Inh,FGFR1,0%
same,%Inh,FGFR2,16%
same,%Inh,FGFR3,21%
same,%Inh,FGFR4,0%
same,%Inh,FGR,2%
same,%Inh,FLT1,6%
same,%Inh,FLT3-autoinhibited,95.8%
same,%Inh,FLT3,98.5%
same,%Inh,FLT4,0%
same,%Inh,FRK,0%
same,%Inh,FYN,3%
same,%Inh,GAK,99.3%
same,%Inh,"GCN2(Kin.Dom.2,S808G)",92.5%
same,%Inh,GRK1,3%
same,%Inh,GRK2,0%
same,%Inh,GRK3,34%
same,%Inh,GRK4,88%
same,%Inh,GRK7,0%
same,%Inh,GSK3A,0%
same,%Inh,GSK3B; [1],26%
O=C(Nc1cccc(Oc2ccc3nc(NC(=O)C4CC4)cn3n2)c1)c1ccccc1C(F)(F)F,%Inh,FGFR1,1%
same,%Inh,FGFR2,23%
same,%Inh,FGFR3,0%
same,%Inh,FGFR4,2%
same,%Inh,FGR,55%
same,%Inh,FLT1,99.7%
same,%Inh,FLT3-autoinhibited,0%
same,%Inh,FLT3,20%
same,%Inh,FLT4,99.9%
same,%Inh,FRK,30%
same,%Inh,FYN,33%
same,%Inh,GAK,4%
same,%Inh,"GCN2(Kin.Dom.2,S808G)",7%
same,%Inh,GRK1,9%
same,%Inh,GRK2,0%
same,%Inh,GRK3,0%
same,%Inh,GRK4,46%
same,%Inh,GRK7,0%
same,%Inh,GSK3A,7%
same,%Inh,GSK3B; [1],0%
Nc1n[nH]c2cnc(-c3ccccc3)cc12 [SB-642124],%Inh,FGFR1,2%
same,%Inh,FGFR2,35%
same,%Inh,FGFR3,16%
same,%Inh,FGFR4,13%
same,%Inh,FGR,32%
same,%Inh,FLT1,0%
same,%Inh,FLT3-autoinhibited,0%
same,%Inh,FLT3,0%
same,%Inh,FLT4,8%
same,%Inh,FRK,10%
same,%Inh,FYN,25%
same,%Inh,GAK,13%
same,%Inh,"GCN2(Kin.Dom.2,S808G)",11%
same,%Inh,GRK1,0%
same,%Inh,GRK2,0%
same,%Inh,GRK3,42%
same,%Inh,GRK4,10%
same,%Inh,GRK7,0%
same,%Inh,GSK3A,40%
same,%Inh,GSK3B; 1 µM,25%
